Laboratory results from PubChem BioAssay (Tox21).
Inconclusive results are not listed. Calls of active or inactive are those of the source. Unless noted, calls come from the whole dose curve.

Legend:
[1] = target: Peroxisome proliferator-activated receptor delta (Homo sapiens) (UniProt Q03181); assay: qHTS assay to identify small molecule agonists of the peroxisome proliferator-activated receptor delta (PPARd) signaling pathway (AID 743212)
In short: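 HEK293H UAS-bla reporter cells, human PPARd system; compounds delivered in DMSO after 5 h plating, then at 37 C. Beta-lactamase FRET read, 2 h RT substrate step.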

[2] = qHTS assay to identify small molecule antagonists of the peroxisome proliferator-activated receptor delta (PPARd) signaling pathway - cell viability counter screen (AID 743213; active = well fitted curve in the direction sought with a large enough effect in the repeat runs; an effect the other way counts as inactive or inconclusive; note: nearly all actives have a fitted effect of over 50% in size)
In short: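 Same-well viability: cells pre-incubated 5 h, dosed with compound plus 300 nM L165041, kept 17 h at 37 C, FRET substrate 2 h RT, then CellTiter-Glo 30 min RT and luminescence.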

[3] = target: Peroxisome proliferator-activated receptor delta (Homo sapiens) (UniProt Q03181); assay: qHTS assay to identify small molecule antagonists of the peroxisome proliferator-activated receptor delta (PPARd) signaling pathway (AID 743215; active = well fitted inhibition curve with a large enough effect in the signal ratio in the repeat runs, not every such curve was filed as active; the % refers to the signal ratio;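 note: cells stimulated with agonist L165041 at 300 nM final during compound exposure; series mostly up to about 62 µM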)
In short: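 Read-out is beta-lactamase FRET fluorescence, measured 2 h after substrate addition at room temperature. Beforehand, UAS-bla HEK293H cells carrying the PPARd reporter were exposed to compounds with L165041 at 300 nM final for 17 h at 37 C.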

[4] = qHTS assay to identify small molecule agonists of the farnesoid-X-receptor (FXR) signaling pathway - cell viability counter screen (AID 743218; active = well fitted curve in the direction sought with a large enough effect in the repeat runs; an effect the other way counts as inactive or inconclusive; note: nearly all actives have a fitted effect of over 45% in size)
In short: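 HEK 293T FXR-bla cells; 5 h pre-incubation, 16 h compound exposure at 37 C; LiveBLAzer substrate 2 h RT, then CellTiter-Glo 30 min RT, luminescence.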

[5] = target: Vitamin D3 receptor (Homo sapiens) (UniProt P11473); assay: qHTS assay to identify small molecule agonists of the vitamin D receptor (VDR) signaling pathway (AID 743222)
In short: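 VDR-bla cells, 2,000/well; 4 h preincubation 37C; cpd (DMSO) 16 h; LiveBLAzer B/G substrate 2 h RT; fluorescence intensity read.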

[6] = target: Vitamin D3 receptor (Homo sapiens) (UniProt P11473); assay: qHTS assay to identify small molecule antagonists of the vitamin D receptor (VDR) signaling pathway (AID 743223; active = well fitted inhibition curve with a large enough effect in the signal ratio in the repeat runs, not every such curve was filed as active; the % refers to the signal ratio)
In short: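 VDR-bla cells were treated with compound plus 3 nM final 1alpha,25-dihydroxyvitamin D3 for 16 h at 37C. Beta-lactamase reporter read by B/G FRET substrate fluorescence after 2 h at room temperature. qHTS format.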

[7] = qHTS assay to identify small molecule agonists of the vitamin D receptor (VDR) signaling pathway - cell viability counter screen (AID 743224; active = well fitted curve in the direction sought with a large enough effect in the repeat runs; an effect the other way counts as inactive or inconclusive; note: series mostly up to about 63 µM; nearly all actives have a fitted effect of over 50% in size)
In short: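 Luminescence from CellTiter-Glo, read after 30 min at room temperature, reports viability of VDR-bla cells treated with compounds for 16 h at 37C in the wells used for the beta-lactamase FRET read.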

[8] = qHTS assay to identify small molecule antagonists of the vitamin D receptor (VDR) signaling pathway - cell viability counter screen (AID 743225; active = well fitted curve in the direction sought with a large enough effect in the repeat runs; an effect the other way counts as inactive or inconclusive; note: nearly all actives have a fitted effect of over 50% in size)
In short: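 VDR-UAS-bla HEK 293T cells were plated and incubated 4 h at 37C, then dosed with compound plus 3 nM (final) 1-alpha,25-dihydroxyvitamin D3 for 16 h. After the 2 h beta-lactamase read, viability in the same wells was read as CellTiter-Glo luminescence after 30 min at room temperature.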

[9] = qHTS assay to identify small molecule agonists of the NFkB signaling pathway (AID 1159509; active = well fitted curve in the direction sought with a large enough effect in the signal ratio in the repeat runs, not every such curve was filed as active; the % refers to the signal ratio; note: series mostly up to about 61 µM)
In short: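 After overnight attachment, reporter cells received test compounds, DMSO or positive controls and were incubated 5 hr at 37 C. FRET substrate was then added for 1.5 hr at room temperature before dual-emission fluorescence reading.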

[10] = qHTS assay to identify small molecule agonists of the NFkB signaling pathway - cell viability counter screen (AID 1159515); note: series mostly up to about 61 µM; nearly all actives have a fitted effect of over 55% in size
In short: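 Luminescence from CellTiter-Glo (30 min, room temperature) gives viability, measured in the same wells as the beta-lactamase reporter read. Cells were NFkB-bla ME-180, 2,000 per well, treated 5 hr with compounds.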

[11] = qHTS assay to identify small molecule agonists of the endoplasmic reticulum stress response signaling pathway (AID 1159516; active = well fitted activation curve with a large enough effect in the signal ratio in the repeat runs, not every such curve was filed as active; the % refers to the signal ratio)
In short: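 Read-out is beta-lactamase cleavage of a FRET substrate (405 nm excitation; 460 and 530 nm emissions) in ESRE-bla HeLa cells after a 5 hr compound exposure at 37 C. Substrate incubation ran 2 hr at room temperature.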

[12] = qHTS assay to identify small molecule agonists of the endoplasmic reticulum stress response signaling pathway - cell viability counter screen (AID 1159517);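 note: HeLa cells carrying an ER stress response element beta-lactamase reporter; series mostly up to about 61 µM; nearly all actives have a fitted effect of over 50% in size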
In short: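 Cells, HeLa ESRE-bla; density, 1,500/well; dosing, 5 hr at 37 C, 5% CO2; readout, CellTiter-Glo luminescence after 30 min RT.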

[13] = qHTS assay to identify small molecule antagonists of the retinoid-related orphan receptor gamma (ROR-gamma) signaling pathway - cell viability counter screen (AID 1159520; active = well fitted curve in the direction sought with a large enough effect in the repeat runs; an effect the other way counts as inactive or inconclusive; note: nearly all actives have a fitted effect of over 50% in size)
In short: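 Cytotoxicity was read from cellular ATP (CellTiter-Glo luminescence) after 16 hr at 37 C with 1 uM doxycycline induction. The inducer was added 2 hr after compound transfer to Tet-on ROR gamma CHO cells.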

[14] = target: Nuclear receptor ROR-gamma (Homo sapiens) (UniProt P51449); assay: qHTS assay to identify small molecule antagonists of the retinoid-related orphan receptor gamma (ROR-gamma) signaling pathway (AID 1159521; active = well fitted curve in the direction sought with a large enough effect in the repeat runs; an effect the other way counts as inactive or inconclusive)
In short: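 Tet-on ROR-gamma CHO cells with ROR response element-luciferase reporter; compounds added 2 hr before 1 uM doxycycline induction, then 16 hr at 37 C. Antagonism scored as decreased ONE-Glo luminescence.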

[15] = qHTS assay to identify small molecule agonists of the AP-1 signaling pathway - cell viability counter screen (AID 1159525); note: nearly all actives have a fitted effect of over 55% in size
In short: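 Luminescent ATP readout (Cell Titer Glo, 30 min RT), normalised to DMSO and tetra n-octyl ammonium bromide controls. Cells were ME-180 AP-1-bla in 0.5% dialyzed FBS Opti-MEM, with a 5 h, 37 °C compound exposure.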

[16] = qHTS assay to identify small molecule agonists of the AP-1 signaling pathway (AID 1159526)
[17] = qHTS assay to identify small molecule antagonists of the farnesoid-X-receptor (FXR) signaling pathway - cell viability counter screen (AID 743221; active = well fitted cell-killing curve with a large enough effect in the repeat runs, not every such curve was filed as active; note: nearly all actives have a fitted effect of over 50% in size)
In short: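 GeneBLAzer FXR-UAS-bla HEK 293T cells, compound plus chenodeoxycholic acid (50 uM final), 16 h at 37 C. CellTiter-Glo added to the same wells after the beta-lactamase read; luminescence read after 30 min at room temperature as viability.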

[18] = target: Bile acid receptor (Homo sapiens) (UniProt Q96RI1); assay: qHTS assay to identify small molecule antagonists of the farnesoid-X-receptor (FXR) signaling pathway (AID 743217; active = well fitted inhibition curve with a large enough effect in the signal ratio in the repeat runs, not every such curve was filed as active; the % refers to the signal ratio)
In short: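 HEK 293T FXR-UAS-bla, 5000 cells/well; compound + CDCA 50 uM final; 16 h, 37 °C; B/G FRET substrate 2 h RT; fluorescence.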

[19] = target: Bile acid receptor (Homo sapiens) (UniProt Q96RI1); assay: qHTS assay to identify small molecule agonists of the farnesoid-X-receptor (FXR) signaling pathway (AID 743220; active = well fitted activation curve with a large enough effect in the signal ratio in the repeat runs, not every such curve was filed as active; the % refers to the signal ratio)
In short: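 Beta-lactamase reporter under UAS control in GeneBLAzer FXR HEK 293T cells (5000/well) measured with LiveBLAzer FRET substrate after 2 h at room temperature. Compound exposure lasted 16 h at 37C.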

Measured: outcome

Sequence of Vitamin D3 receptor (Homo sapiens) (P11473 whole entry, looked up): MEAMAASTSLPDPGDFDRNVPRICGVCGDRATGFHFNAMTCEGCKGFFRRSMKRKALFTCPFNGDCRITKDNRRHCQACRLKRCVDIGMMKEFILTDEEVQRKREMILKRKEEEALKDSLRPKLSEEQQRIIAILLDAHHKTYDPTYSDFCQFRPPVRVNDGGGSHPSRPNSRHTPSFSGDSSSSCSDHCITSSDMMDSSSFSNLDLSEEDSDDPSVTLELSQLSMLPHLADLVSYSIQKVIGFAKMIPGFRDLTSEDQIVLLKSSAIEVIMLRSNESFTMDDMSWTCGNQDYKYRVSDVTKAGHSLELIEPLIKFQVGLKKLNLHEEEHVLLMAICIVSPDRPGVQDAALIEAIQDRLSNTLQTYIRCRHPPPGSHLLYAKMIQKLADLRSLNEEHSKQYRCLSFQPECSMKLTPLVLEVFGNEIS
Sequence of Bile acid receptor (Homo sapiens) (Q96RI1 whole entry, looked up): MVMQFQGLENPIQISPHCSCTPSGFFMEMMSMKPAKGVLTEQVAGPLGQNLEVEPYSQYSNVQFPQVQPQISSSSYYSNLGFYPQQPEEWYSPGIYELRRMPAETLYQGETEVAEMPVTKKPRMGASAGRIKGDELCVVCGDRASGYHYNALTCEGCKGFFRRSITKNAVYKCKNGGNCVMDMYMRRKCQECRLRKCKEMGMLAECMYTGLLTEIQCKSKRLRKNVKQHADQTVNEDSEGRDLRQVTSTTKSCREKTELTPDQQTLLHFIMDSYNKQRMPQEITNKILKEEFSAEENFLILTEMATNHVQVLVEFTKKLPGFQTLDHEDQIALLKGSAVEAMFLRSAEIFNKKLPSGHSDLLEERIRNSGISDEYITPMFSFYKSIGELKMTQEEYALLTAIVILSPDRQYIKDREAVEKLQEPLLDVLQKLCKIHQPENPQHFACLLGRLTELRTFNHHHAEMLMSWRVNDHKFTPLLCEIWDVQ
Sequence of Peroxisome proliferator-activated receptor delta (Homo sapiens) (Q03181 whole entry, looked up): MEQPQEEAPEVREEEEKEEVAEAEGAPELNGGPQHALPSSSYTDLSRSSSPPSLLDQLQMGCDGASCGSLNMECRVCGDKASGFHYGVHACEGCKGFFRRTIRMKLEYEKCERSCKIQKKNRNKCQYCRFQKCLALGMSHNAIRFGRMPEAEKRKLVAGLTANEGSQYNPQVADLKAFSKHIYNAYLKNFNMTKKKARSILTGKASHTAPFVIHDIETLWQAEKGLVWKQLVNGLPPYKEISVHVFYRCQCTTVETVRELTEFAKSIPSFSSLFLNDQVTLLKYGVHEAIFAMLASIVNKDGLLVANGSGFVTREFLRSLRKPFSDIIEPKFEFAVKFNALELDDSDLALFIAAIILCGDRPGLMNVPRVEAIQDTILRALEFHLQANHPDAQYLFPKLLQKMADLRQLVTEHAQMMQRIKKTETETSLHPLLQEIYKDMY

Cc1ccc(C)c([N+](=O)[O-])c1
inactive: [1] | [2] | [3] | [4] | [5] | [6] | [7] | [8] | [9] | [10] | [11] | [12] | [13] | [14] | [15] | [16]

CC(C)C[C@@H]1[C@H](c2ccccc2)OC(=O)N1CCCN1CCCCCC1
inactive: [1] | [2] | [3] | [4] | [17] | [7] | [8] | [9] | [10] | [11] | [12] | [13] | [14] | [15] | [16]

OC[C@H]1O[C@@H](O[C@@H]2[C@@H](CO)O[C@](O)(CO)[C@H]2O)[C@H](O)[C@@H](O)[C@H]1O
inactive: [2] | [4] | [17] | [5] | [7] | [8] | [9] | [10] | [11] | [12] | [13] | [14] | [15] | [16]

C[C@@H](O)C(=O)O
inactive: [1] | [2] | [18] | [4] | [19] | [17] | [5] | [7] | [8] | [9] | [10] | [11] | [12] | [13] | [14] | [15] | [16]

CCC(C)C(C)=O (centres undefined)
inactive: [1] | [2] | [4] | [17] | [5] | [6] | [7] | [8] | [9] | [10] | [11] | [12] | [13] | [14] | [15] | [16]

COC(=O)c1cccc(Cl)c1
inactive: [1] | [2] | [3] | [18] | [19] | [17] | [5] | [6] | [7] | [9] | [10] | [11] | [12] | [13] | [14] | [15] | [16]

COc1ccc2c(c1)c1c3n2CCN(C)C3=NCC1
inactive: [1] | [2] | [4] | [17] | [5] | [6] | [8] | [9] | [10] | [11] | [12] | [13] | [14] | [15] | [16]

CC(C)Nc1ccccc1
inactive: [1] | [2] | [3] | [4] | [17] | [5] | [6] | [7] | [8] | [9] | [10] | [11] | [12] | [13] | [14] | [15] | [16]

CC(=O)CC(=O)OC(C)(C)C
inactive: [1] | [2] | [3] | [4] | [17] | [5] | [6] | [7] | [8] | [9] | [10] | [11] | [12] | [13] | [14] | [15] | [16]
